Bioassay records: PubChem, Sanford-Burnham Center for Chemical Genomics
FAS TE block – inhibitors of human fatty acid synthase thioesterase domain; AID 602261; 360,000 compounds, 0.67% hits; P49327; inhibition, % at 15 µM; recombinant FAS-TE, OMFH fluorogenic substrate, fluorescence endpoint;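 active = compounds whose normalised, plate-corrected inhibition of enzyme fluorescence in the single-dose primary screen is 50% or more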
beta cell repl – MIN6 beta-cell proliferation induction; MIN6 cells proliferation, ATPlite luminescence, 48 h; cells starved in 0.2% serum; 100% = growth in 10% serum; proliferation, % at 10 µM; 330,000 compounds, 0.29% hits; AID 2380;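 active = compounds whose signal lies at least 3.5 SD above the mean of all wells on their plate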
MPTP inh – blocks calcium-induced mitochondrial swelling; 360,000 compounds, 1.4% hits; isolated mouse mitochondria, Ca2+ swelling absorbance, 30 min; AID 602449; inhibition, % at 10 µM;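 active = inhibition of 50% or more, scaled per plate between neutral and stimulator controls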
GRIN3A LBD mod – NR3A (human) ligand-binding domain modulation | 340,000 compounds, 2.5% hits | NR3A LBD differential scanning fluorimetry, Tm shift; 0% = protein alone, 100% = glycine-bound protein | Tm shift relative to glycine control, % at 25 µM;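 active = melting temperature shift of at least 10% of the positive control shift, at one fixed dose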
p-CIP stab down – compounds decreasing mouse p/CIP protein stability | F442A p/CIP-EGFP cells, EGFP fluorescence, 16 h | AID 1984 | decrease of EGFP signal, % at 10 µM | 290,000 compounds, 0.01% hits | Q05BA5;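 active = EGFP signal decrease of at least 30% at 10 µM or well 3 SD below plate mean, unless failing retest; inactive = the rest, including hits failing retest or dose response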
Each line names hits and unclear results; the compound was inactive in the other large screens. A selection: hits, their analogues and other compounds. The true share with any hit is near 4.1%.

Cc1cccc(C)c1NC(=O)Nc1nc(CN(C)C)cs1	none (no result: beta cell repl, GRIN3A LBD mod, p-CIP stab down)
O=C(NCc1ccco1)C(c1ccccc1F)N(Cc1cccnc1)C(=O)Cn1nnc2ccccc21 (stereo unspecified)	GRIN3A LBD mod 11
O=C1C=C(c2ccc3cc[nH]c3c2)C[C@@H](c2ccc3c(c2)OCO3)C1	GRIN3A LBD mod 21.0 (no result: p-CIP stab down)
Clc1ccc2c(N/N=C/c3cccnc3)ccnc2c1	none
COc1cc(C)ccc1NC(=O)Cc1csc(NC(=O)Nc2ccccc2OC)n1	none (no result: p-CIP stab down)
CC(C)N1CCC(C)(C(=O)Nc2ccccc2Oc2ccccc2)C1 (stereo unspecified)	none (no result: beta cell repl, GRIN3A LBD mod, p-CIP stab down)
Cc1ccc(N2CC(=O)N(CC(=O)O)C2=O)cc1	none
CC(O)CNc1nc2c(c(=O)n(Cc3cccc(Cl)c3)c(=O)n2C)n1C (stereo unspecified)	none
Cc1ccc(C(=O)N2CCOCC2)cc1S(=O)(=O)N1CCOCC1	GRIN3A LBD mod 12
Clc1ccc(-c2csc(Nc3cccnc3)n2)cc1	GRIN3A LBD mod 14.6
CCC(CC)c1nnc(NC(=O)c2c(C)nn(Cc3ccccc3Cl)c2C)s1	GRIN3A LBD mod 15.6
O=C(Nc1ccc2c(c1)OCCO2)c1c(Cl)cccc1Cl	none (no result: beta cell repl, GRIN3A LBD mod, p-CIP stab down)
CC(C#N)(Nc1ccc(Cl)cc1)c1cccnc1 (stereo unspecified)	GRIN3A LBD mod 16.4
Nn1c(N2CCCCC2)nc2ccccc21	none
Cc1nn(Cc2ccccc2Cl)c(C)c1C(=O)NC1=NCCS1	none
O=C(Nc1cccnc1)c1ccc(COCC(F)(F)F)cc1	GRIN3A LBD mod 10.5
COCCn1c(=S)[nH]c2cc(C(=O)N3CCc4ccccc43)ccc2c1=O	none
COc1ccc(NC(=O)c2cc(-c3cc(Cl)ccc3O)n[nH]2)c(OC)c1	GRIN3A LBD mod 30.8
CNC(=O)C1Cc2c(-c3ccc(Cl)cc3)ccnc2O1 (stereo unspecified)	none (no result: beta cell repl, GRIN3A LBD mod, p-CIP stab down)
C=CC[C@H](CC(=O)NCCO)C(=O)N[C@@H](COC(=O)[C@@H](CC=C)Cc1ccc(F)cc1)Cc1ccccc1	none (no result: p-CIP stab down)
COc1ccc(NC(=O)c2cc(-c3cc(Cl)ccc3OC)n[nH]2)c(OC)c1	none (no result: beta cell repl, GRIN3A LBD mod, p-CIP stab down)
Cc1c(N/N=C(\C#N)C(=O)c2ccc(Cl)cc2)c(=O)n(-c2ccccc2)n1C	none (no result: beta cell repl)
COc1ccc(C(=O)NC(=S)NNC(=O)c2ccc3ccccc3n2)cc1	GRIN3A LBD mod 10.9
COc1ccc(OC)c(NC(=O)c2cc(-c3cc(C)c(C)cc3O)n[nH]2)c1	GRIN3A LBD mod 40.5
Cc1cccc(N2CCN(S(=O)(=O)c3c(C)noc3/C=C/N(C)C)CC2)c1C	none
Cc1cc(SCC(=O)Nc2ccc(O)cc2)n2ncc(-c3ccccc3)c2n1	GRIN3A LBD mod 27.3
CCOC(=O)c1ccc(NC(=S)N2CCSC2c2ccc(Br)cc2)cc1 (stereo unspecified)	GRIN3A LBD mod 18
Cc1cc(C)n2nc(C(=O)N/N=C/c3cccc(Cl)c3)nc2n1	GRIN3A LBD mod 12
O=C(CN1C(=O)C(=O)N(Cc2ccccc2)C1=O)Nc1ccc(OC(F)F)cc1	GRIN3A LBD mod 15.7 (no result: p-CIP stab down)
CC/C(=N\NC(=O)c1nnn(-c2nonc2N)c1CN(C)c1ccccc1)c1ccccc1	GRIN3A LBD mod 242
Cn1c(NCC(O)CO)nc2c1c(=O)n(Cc1ccc(Cl)c(Cl)c1)c(=O)n2C (stereo unspecified)	GRIN3A LBD mod 16.9
CCOc1ccc(C(=O)NCCCCNC(=O)c2ccc(OCC)cc2)cc1	GRIN3A LBD mod 15
Cc1ccc(Oc2ccc(C(=O)NC3CCSC3=O)cn2)cc1 (stereo unspecified)	GRIN3A LBD mod 11.0
COc1ccc(CCNC(=O)C(=O)NCCC2CCCCN2S(=O)(=O)c2ccccc2)cc1 (stereo unspecified)	GRIN3A LBD mod 11 (no result: p-CIP stab down)
CCOC(=O)NC1(Nc2cccc(Cl)c2)Oc2ccccc2O1	none (no result: beta cell repl)
CS(=O)(=O)N(CCc1ccccc1)CC(=O)NCc1ccccc1	GRIN3A LBD mod 36.1
O=[N+]([O-])c1ccccc1C=NNc1ccccc1	none (no result: beta cell repl, p-CIP stab down)
O=[N+]([O-])c1ccccc1-c1ccc(/C=N/n2cnnc2)o1	none
Cc1ccc(S(=O)(=O)Nc2cc3c(C(=O)Nc4ccccc4)c(C)oc3c3ccccc23)cc1	GRIN3A LBD mod 12
CCOc1ccc(CCN2C(=S)N([C@@H](CC(C)C)CN3CCCC3CN3C(=S)NC[C@@H]3Cc3ccc(O)cc3)C[C@@H]2Cc2ccccc2)cc1 (stereo partly specified)	GRIN3A LBD mod 31 (no result: beta cell repl, p-CIP stab down)
Cc1ccc(S(=O)(=O)Nc2ccc(-c3nc4cc(NS(=O)(=O)c5ccc(C)cc5)ccc4o3)cc2)cc1	none (no result: FAS TE block, beta cell repl, MPTP inh, GRIN3A LBD mod)
O=C(CSc1nc2ccccc2c(=O)[nH]1)Nc1ccc(N2CCOCC2)cc1	GRIN3A LBD mod 17.4
O=C(CCCCCn1c(=S)[nH]c2ccc(N3CCOCC3)cc2c1=O)NCc1ccc(Cl)cc1	none
Clc1ccc(Nc2nc(-c3cccnc3)cs2)cc1	GRIN3A LBD mod 13.0
CC(C)CC(COCc1cccc(Cl)c1)N1CCN(C(=O)c2ccc(C(F)(F)F)cc2)CCC1=O (stereo unspecified)	none
COc1ccccc1Oc1ccc2c(c1)C(=O)N(CC1CCCO1)C2=O (stereo unspecified)	GRIN3A LBD mod 12
Brc1ccc(/C=N/Nc2nc3ccccc3o2)cc1	GRIN3A LBD mod 28.4
COc1cc2c(cc1OC)/C(=C/C(=O)N1CCOCC1)NC(C)(C)C2	GRIN3A LBD mod 11 (no result: FAS TE block, MPTP inh)
COc1ccc(NC(=O)C2(C)CCN2C(=O)C(C)C)cc1F (stereo unspecified)	none (no result: beta cell repl, GRIN3A LBD mod, p-CIP stab down)
Cc1ccc(NC(=S)Nc2ccc3[nH]c(=O)[nH]c3c2)cc1	none
COc1cc2c(cc1OC)C(=O)CCC2	none (no result: beta cell repl, p-CIP stab down)
O=C(CN1C(=O)C(=O)N(Cc2ccccc2)C1=O)Nc1cc(Cl)cc(Cl)c1	GRIN3A LBD mod 26.5
O=C(NNC(=O)c1cccs1)c1ccc(Br)o1	none (no result: beta cell repl)
O=C(Nc1ccc2c(c1)OCO2)c1cccs1	GRIN3A LBD mod 11
CCCNC(=O)N1C2=NC(C(=O)OC)=C(C(=O)OC)[C@@H]3N(Cc4ccccc4)c4ccccc4[C@]23C[C@H]1CO	FAS TE block 80.4 (no result: p-CIP stab down)
CCCCNC(=O)Nc1ccccn1	GRIN3A LBD mod 12
CCOC(=O)c1c(C)[nH]c(C(=O)COC(=O)/C=C/c2ccc(OC(F)F)cc2)c1C	GRIN3A LBD mod 13
COc1ccc(C(O)c2nc(-c3cc4ccccc4o3)cs2)cc1 (stereo unspecified)	none (no result: beta cell repl, GRIN3A LBD mod, p-CIP stab down)
O=C(Nc1cccc(C2OCCCO2)c1)c1cccs1	GRIN3A LBD mod 21
Nc1c(N=Nc2ccccc2F)c(=O)[nH]n1-c1ccccc1	GRIN3A LBD mod 12
O=C(CSc1ccc(Br)cc1)NC1CCCCCC1	none (no result: p-CIP stab down)
C=C(C)COc1ccc(-c2[nH]ncc2Oc2ccccc2OC)c(O)c1	GRIN3A LBD mod 16
O=C(Nc1ccc(Cl)cc1)c1nc[nH]c1C(=O)NCCCNC(=O)c1[nH]cnc1C(=O)Nc1ccc(Cl)cc1	none (no result: FAS TE block, MPTP inh, GRIN3A LBD mod, p-CIP stab down)
O=C(NC1CCSC1=O)c1ccc(Oc2ccc(F)cc2)nc1 (stereo unspecified)	none
CN(C)c1ccc(NC(=O)/C=C/c2ccccc2Cl)cc1	GRIN3A LBD mod 30.6
O=C(/C=C/c1ccccc1O)c1ccccc1	none (no result: beta cell repl, p-CIP stab down)
COc1ccc(-c2csc(NC(=O)CSc3nc4ccccc4c(=O)[nH]3)n2)cc1	GRIN3A LBD mod 20.6
CCCCNc1c(-c2ccc(SC(C)CC)cc2)nc2cnccn12 (stereo unspecified)	FAS TE block 55 (no result: p-CIP stab down)
CCOC1=C2[C@@H](CN(S(=O)(=O)c3ccc(C)cc3)[C@H]2c2cccc3ccccc23)[C@H]2C(=O)NC(=O)[C@H]2C1	none (no result: beta cell repl, GRIN3A LBD mod, p-CIP stab down)
O=C(CCC(=O)OCC(=O)c1ccc(Br)cc1)NC1CCCCC1	GRIN3A LBD mod 10
O=C(CSc1nnc2ccccn12)c1ccc(Cl)cc1	none
CCCCNC(=O)Nc1ccc(Br)cn1	none
